# SW480 rerep: A quantitative high throughput screen for small molecules that induce DNA re-replication in SW480 colon adenocarcinoma cells. Potency, µM (titrated, usually from 46.1 µM), for the others: at the top dose re-replication activation, hits mostly activators. AID 624297, 2012. actives 1.8% (n = 340,000). SW480 DNA re-replication, Hoechst DNA content imaging, 48 h; note: potency is the fitted concentration of half-maximal effect; % of control where 0% means no effect; nearly all actives have a fitted effect of over 55% in size
#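 SW480 cells exposed to compounds for 48 hr at 37 C, 5% CO2, then Hoechst-stained 40 min. Nuclear DNA content imaged by fluorescence scanning (405 nm excitation, 500-530 nm emission); re-replication scored as increased high-intensity nuclei.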
# DT40 TDP1 CPT: qHTS for Inhibitors of human tyrosyl-DNA phosphodiesterase 1 (TDP1): qHTS in cells in presence of CPT; chicken DT40 Tdp1-/-;hTDP1 cells + 20 nM CPT, ATP luminescence, 48 h; Potency, µM (highest dose often 46.2 µM), for the others: at the top dose activity change, negative = growth inhibition, usual class: inhibitors; actives 12% (n = 420,000); AID 686979, 2013; note: potency is the fitted concentration of half-maximal effect; % is set by controls: 0 for no effect and ±100 for the full control effect; nearly all actives have a fitted effect of over 55% in size
#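 Chicken DT40 Tdp1-/- cells complemented with human TDP1, 400 cells/well, exposed to compounds plus 20 nM camptothecin for at least 48 h at 37 C; viability read as ATP content by CellTiter-Glo luminescence.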
# IL1B secr inh: qHTS for Inhibitors of Inflammasome Signaling: IL-1-beta AlphaLISA Primary Screen | THP-1 LPS/ATP IL-1B secretion, AlphaLISA, 16 h; hits give low values | activity change, % at 57.5 µM | actives 4.7% (n = 360,000); in the data active = activity change below about -50%; inconclusive = mostly about -30% to -49%; note: % is set by controls: 0 for no effect and ±100 for the full control effect
#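 Secreted IL-1B measured by AlphaLISA bead assay after 16 h compound exposure of THP-1 cells; compounds (final up to 57.5 uM) added 1 h before LPS (250 ng/mL) and ATP (1.25 mM) stimulation; lower signal means less secretion.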
# MCF10A rerep: A quantitative high throughput screen for small molecules that induce DNA re-replication in MCF 10a normal breast cells. MCF 10A DNA re-replication, Hoechst nuclear intensity, 48 h. Potency, µM (series often up to 46.1 µM), for inactives: at the highest dose activity, positive = re-replication, usual class: activators. actives 2.9% (n = 350,000). AID 624296, 2012; note: potency is the fitted concentration of half-maximal effect; % of control where 0% means no effect; nearly all actives have a fitted effect of over 50% in size
# Chronic BCR inh: qHTS Assay to Find Inhibitors of Chronic Active B-Cell Receptor Signaling | ABC-DLBCL IkBa-CBG/CBR reporter, luminescence ratio, 4 h | Potency, µM (highest dose often 46.1 µM), for inactives: at the top dose activity change, negative = inhibition, hits mostly inhibitors | actives 0.05% (n = 340,000) | AID 493014, 2011; active = well fitted inhibition curve with a large enough effect in the signal ratio, with a control signal flat, not every such curve was filed as active; inconclusive = small, poorly fitted or top-dose-only effect, or effect the other way, or a change in a side signal; the % refers to the signal ratio;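 note: potency is the fitted concentration of half-maximal effect; plate controls were basal doxycycline-induced cells for no effect and cells given 10 µM MG132 for full effect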
#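 TMD8 human ABC-DLBCL cells with doxycycline-inducible IκBα–green luciferase fusion and unfused red luciferase, in 0.5% FBS medium; compounds up to 46 uM, 4 h at 37C. Green/red luminescence ratio, filter-overlap corrected, fitted to concentration-response curves.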
# TDP1 cell noCPT: qHTS for Inhibitors of human tyrosyl-DNA phosphodiesterase 1 (TDP1): qHTS in cells in absence of CPT. DT40 Tdp1-/- hTDP1 cells, no CPT, ATP luminescence, 48 h. Potency, µM (series often up to 46.2 µM), inactives show top-dose activity change, negative = growth inhibition, usual class: inhibitors. actives 15% (n = 420,000); note: potency is the fitted concentration of half-maximal effect; % is set by controls: 0 for no effect and ±100 for the full control effect; nearly all actives have a fitted effect of over 55% in size
#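 No-CPT arm: Tdp1-/-;hTDP1 DT40 cells (400/well) plus compounds, incubated ≥48 hr at 37 °C. Readout CellTiter-Glo luminescence.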
# The depositor's hits bear a star; ? = inconclusive; . = not tested or not shown; [ ] = remark or other dose. Only some compounds are listed: those with a hit (about 19% of all), similar ones and a draw of the others. Unless noted, calls come from the whole dose curve; as a rule, active = well fitted curve in the direction sought with a large enough effect; inconclusive = small, poorly fitted or top-dose-only effect, or another doubt; inactive = no such curve, though single readings can be large; an effect the other way counts as inactive or inconclusive.
SMILES,SW480 rerep,DT40 TDP1 CPT,IL1B secr inh,MCF10A rerep,Chronic BCR inh,TDP1 cell noCPT
O=C(c1ccc(-n2cncn2)c([N+](=O)[O-])c1)N1CCN(S(=O)(=O)c2cccc(F)c2)CC1,0.5%,?,-2.6,-6.1%,3.9%,?
COc1cc(OC)cc(C(=O)Nc2ccccc2C(=O)NC2CC2)c1,?,?,11.3,?,?,16.4µM*
CCOC(=O)C1CCN(C(=O)COC(=O)/C=C/c2cccc(OC)c2OC)CC1,-5.7%,2.6%,10.6,?,?,-16.0%
CC(C)C(=O)N1CCN(c2ccccc2NC(=O)c2ccc(Br)o2)CC1,-7.2%,?,-17.5,11.4%,1.9%,?
COCC(=O)N1C[C@H]2CON(C)[C@H]2C[C@H]1c1cccc(-c2ccccc2OC)c1,.,3.3%,-1.5,.,.,8.2%
O=S(=O)(Nc1cccc(Cl)c1)c1ccc(-n2cccn2)cc1,-1.2%,-29.5%,2.4,8.0%,-8.0%,?
Cc1nnc(SCC(=O)n2c3c(c4ccccc42)CCCC3)s1,10.9%[9.22 µM],-1.6%,0.5,?,?,-24.5%
CC(C)(C)S(=O)(=O)N1C[C@H]2C(=CC[C@@H]3C(=O)N(c4ccccc4)C(=O)[C@@H]32)[C@H]1CCO,-0.2%,-27.2%,22.4,6.6%,.,?
CCn1cc(C(=O)O)c(=O)c2cc(F)c(N/N=C/c3ccccc3[N+](=O)[O-])cc21,3.9%,4.11µM*,8.9,-2.6%,7.4%,16.4µM*
CCC(CC)C(C(=O)NCc1ccccc1)N1CCN(CCN2CCOCC2)CC1 (stereo not drawn),.,-9.9%,-12.6,.,.,2.3%
COc1ccc2cc(S(=O)(=O)NCc3cccnc3)ccc2c1,-3.5%,?,14.4,10.3%,12.7%,8.2µM*
Cc1ccc(-n2nnnc2CNC(=O)c2ccc(F)cc2)cc1C,.,-9.2%,.,.,.,-0.6%
Cc1ccc(NC(=O)OC(C)N2CCCCC2)cc1NC(=O)OC(C)N1CCCCC1 (stereo not drawn),16.6%,-9.9%,?,8.9%,.,?
CC(C)(C)C(=O)Nc1cccc(-c2nc3ccccc3[nH]2)c1,-4.0%[9.22 µM],?,-12.8,-8.3%,?,?
CSc1ccc(S(=O)(=O)NCc2ccccc2Cl)cc1,4.7%,-28.7%,31.1,-1.2%,5.1%,?
Cc1ccc(-c2cc(C(=O)NCc3ccccc3Cl)c3ccccc3n2)cc1C,.,14.6µM*,.,.,-10.4%,?
Cc1cc(C)c(S(=O)(=O)c2ccc(Cl)cc2)c(Cl)n1,-2.3%,-2.1%,9.5,-1.3%,-7.6%,-3.8%
N#Cc1c(Nc2ccccc2Cl)s[nH]c1=O,?,14.6µM*,-59.3*,?,?,5.17µM*
CCOc1ccc(-c2cc(CCCC(=O)NCc3cccnc3)no2)cc1,-6.9%,23.1µM*,0.3,1.9%,?,20.6µM*
O=C(C1CCN(S(=O)(=O)c2cccc3nsnc23)CC1)N1CC=C(c2ccccc2)CC1,3.5%,18.4µM*,7.6,?,5.5%,16.4µM*
CCOC(=O)c1ccc(NC(=O)c2cc3ccccc3o2)cc1,-2.6%,?,?,-1.2%,?,?
CNc1ccc(Br)cc(C(=O)/C=C/c2cccc(Cl)c2Cl)c1=O,4.0%,18.4µM*,-55.6*,16.4µM*,?,16.4µM*
Cc1ccccc1Cc1c(C)nc2nc(SCC(=O)N(C)c3ccccc3)nn2c1C,.,23.1µM*,.,.,-3.5%,?
Cn1c(N)c(C(=O)COC(=O)C2(c3ccc(F)cc3)CCCC2)c(=O)n(C)c1=O,0.6%[9.22 µM],?,-10.5,16.0%,?,18.4µM*
N[C@H](CO)Cc1cnc[nH]1,.,7.2%,.,.,.,-14.9%
SMILES,SW480 rerep,DT40 TDP1 CPT,IL1B secr inh,MCF10A rerep,Chronic BCR inh,TDP1 cell noCPT
Cc1cc(NC(=O)CSc2nc(C(C)C)nc3c2c(=O)n(C)c(=O)n3C)no1,4.2%,16.4µM*,31.1,-0.6%,0.4%,16.4µM*
Cc1ccc(CNC(=O)COC(=O)c2cccc(S(=O)(=O)N3CCCCC3)c2)cc1,-10.3%,-20.3%,0.0,10.9%,-0.8%,21.4%
CC(C)N(C)c1ncnc2c1ncn2[C@H]1CN(Cc2ccc(F)cc2)C[C@@H](CO)O1,.,?,-5.4,.,.,?
COCCNC(=S)N/N=C/c1ccccc1C(=O)O,-8.0%,-13.9%,12.5,-2.7%,14.7%,-26.8%
O=C(c1ccccc1)N1N=C(c2ccccc2)CC1c1ccccc1 (stereo not drawn),?,2.5%,-10.4,29.7%,?,?
COc1ccccc1-c1cccc([C@@H]2C[C@H]3[C@H](CON3C)CN2C(=O)CCc2ccccc2)c1,?,18.4µM*,-25.6,-17.8%,.,?
COc1ccc(C2c3c(ncn(CCN4CCOCC4)c3=N)Oc3ccc4ccccc4c32)cc1 (stereo not drawn),?,?,?,?,?,18.4µM*
Cc1ccccc1Nc1c(-c2ccccc2)nc2cccc(C)n12,.,?,.,.,.,3.16µM*
Cc1ccc(NC(=O)Nc2nnc(N(CC(C)C)CC(C)C)s2)cc1Cl,.,9.2µM*,.,.,.,16.4µM*
Cc1cc(CNC(=O)c2cc(-c3ccccc3)nc3ccccc23)nn1C,-5.7%,?,17.6,-4.7%,9.3%,20.6µM*
CN(CC(=O)Nc1ccc(F)cc1)C(=O)COC(=O)c1cc(Br)c(Br)s1,-1.5%,-5.2%,-0.7,1.7%,.,?
CN(C)CCn1c2c(c(SCC(=O)Nc3ccc(F)cc3F)nc1=O)CCC2,.,3.3%,.,.,6.8%,-9.8%
COc1ccc2c(c1OC)C(=O)N1c3cccc(Cl)c3C(=O)OC21 (stereo not drawn),0.651µM*,-17.6%,-8.7,1.3µM*,0.3%,-1.4%
COc1ccccc1Cn1c(CNS(=O)(=O)c2cccc([N+](=O)[O-])c2)nc2cccnc21,.,20.6µM*,.,.,.,16.4µM*
COC(=O)CSc1ccc(-c2nc3ccc(C)cc3[nH]2)cn1,-2.5%,-28.0%,-89.6*,?,?,?
Cc1cc(Oc2cccc3c2S(=O)(=O)N(C2CCCC2)CC(COCc2ccccc2)O3)cc(C)c1C (stereo not drawn),6.8%,23.1µM*,28.0,1.9%,.,16.4µM*
O=C1[C@H]2[C@@H](c3ccc(F)cc3)N3C(=O)N(c4cccc(Cl)c4)C(=O)[C@@]3(Cc3ccccc3)[C@H]2C(=O)N1C1CCCCC1,4.1%,?,-50.4*,9.3%,1.4%,?
N#CC1=C(c2ccccc2)/C(=C/c2ccccc2)OC1=O,?,23.1µM*,-104.4*,6.51µM*,-11.9%,18.4µM*
O=C(NCCc1ccccn1)c1c(-c2ccsc2)sc2ccccc12,-9.3%,?,40.9,-11.4%,0.2%,?
